This passage reports INHIBITION results from ChEMBL document CHEMBL4513216, “Probing the Open Global Health Chemical Diversity Library for Multistage-Active Starting Points for Next-Generation Antimalarials” (ACS Infect Dis, 2020).

Each structure is given as a SMILES string. Among all 69,000 compounds or so, about 8,600 (12%) showed an effect of 50% or more. Shown is part of a subset that was picked to be rich in strong results.

The subject of the assay is Plasmodium berghei. Description: Screen against P. berghei liver stage (PbLuc), transformed with Luciferase, at 10uM. It is filed as functional, HepG2. To be noted: tested at 10 uM.
Take `Cc1cnc(N2CCCC3(CCN(Cc4csc(C)n4)C3=O)C2)nc1` (centres undefined): the INHIBITION is reported as -49.8%.
The same measure for `Cc1ccc(CN2CCC(Cc3nnc(CO)n3C)CC2)cc1C`: 4.48%; for `O=C(NC1CC1)C1=CC2(CCN(CCO)CC2)c2ccccc21`: 28.4%; for `CN(Cc1cnccn1)S(=O)(=O)N1CCCC1c1ccco1` (centres undefined): 4.3%.
As for `Cc1cnccc1-c1cnn(CCNC(=O)c2ccncc2)c1C1CC1`, the figure is 48%.
As for `CCCNC(=O)C1CCN(CC(O)c2ccccc2C(F)(F)F)CC1` (centres undefined), the figure is -4.12%; as for `Cc1nc(=O)c2ccccc2n1C1=CCN(CC(=O)NC(C)C)CC1`, 23.9%.
Turning to `Cn1cc(CN2CCCC3(CCN(C(=O)c4ccoc4)C3)C2)cn1` (centres undefined), the INHIBITION is 42.7%.
The same measure for `c1ncc2c(n1)CN(Cc1nc(-c3ccoc3)no1)CC2`: -21.87%; for `c1cnc2ccc(C[C@@H]3CC[C@H](CN4CCCOCC4)O3)cc2c1`: 23.5%.
The same measure for `COCCN1CCC2(COCCN(Cc3ccc4c(c3)OCO4)C2)C1` (centres undefined): 46.7%.
As for `CN(Cc1ccc2c(c1)OCO2)C(=O)c1ccc(C2CCCNC2)cc1` (centres undefined), the figure is -26.5%; as for `CCCc1nnc(N2CCN(C3CCCC3)CC2)o1`, 26.5%.
For the molecule `CSCCCN1CC[C@@]2(O)CCN(c3ncccn3)C[C@H]2C1`, the INHIBITION is 38.3%.
As for `CCc1nnc2n1CCN(Cc1ccc3c(c1)OCCO3)C2`, the figure is 18.9%; as for `N#Cc1ccc(C2CC(=O)Nc3c(C(=O)O)nsc32)cc1` (centres undefined), -38.7%.
As for `CCC(=O)NCC(=O)NCC1CCN(c2cc(Cl)ccc2C)C1` (centres undefined), the figure is 23.73%.
As for `Fc1ccc(C2(CNCCc3cccs3)CCOC2)cc1` (centres undefined), the figure is 63.1%.
As to `Cn1nccc1-c1nc2c(cc1C(=O)O)CCN(C(=O)C1CC1)CC2`, the INHIBITION is recorded as 72.3%.
As for `CCC(CNC(=O)Cn1ccnc1)Oc1cccc(F)c1` (centres undefined), the figure is 42.4%.
As for `Cc1cnc(N2CC[C@@H]3CN(Cc4ccncc4)CCO[C@@H]3C2)nc1`, the figure is -15.3%.
In the case of `CCN(C(C)=O)C(c1ccc(Cl)cc1)c1ccccn1` (centres undefined), the INHIBITION is 33.7%.
As for `CS(=O)(=O)N1C[C@@H](F)[C@@H](OCc2nc3ccccc3o2)C1`, the figure is 41.1%; as for `NC(=O)N1CCC2(CC1)CN(c1ncccn1)CCO2`, 25.2%.
As for `CO[C@H]1CCN(S(=O)(=O)c2cccs2)[C@H]1Cc1cccnc1`, the figure is -5.05%; as for `CS(=O)(=O)N1CCN(C(=O)c2cncs2)CC(C(N)=O)C1` (centres undefined), -0.8525%.
As for `c1cnn(CC2CCCN2c2ncnc3c2CCC3)c1` (centres undefined), the figure is 59.7%.
On to `Cc1ccc(CN(C)C(C(=O)O)c2ccc3c(c2)OCO3)o1` (centres undefined), for which the INHIBITION worked out at 8.51%.
As for `Cc1ncsc1C(=O)NCCNc1cnccn1`, the figure is 60%; as for `CN(C)c1ncc(CN2CCC(c3nnsc3S(C)(=O)=O)CC2)cn1`, 51.2%; as for `Cc1oncc1C(=O)N1CCC2(CCN(Cc3cccc(F)c3)C2=O)C1` (centres undefined), 1.48%.
As for `CCCC(=O)N(Cc1ccncc1)C(C)CC` (centres undefined), the INHIBITION is 49%.
The same measure for `COCCN1C(=O)[C@@H]2CC[C@H]1CN(Cc1nnc(C3CC3)o1)C2`: 16.2%.
As for `CC(=O)NC1CCN(C(=O)Nc2ccc(SC(F)F)cc2)CC1`, the figure is 73.5%.
The same measure for `COc1ccc(-c2cc3cccn(CC(=O)N4CCOCC4)c-3n2)cc1`: -23.4%.
Consider `Oc1cc(C2CCCCN2Cc2cccs2)nc(-c2ccncc2)n1` (centres undefined), for which the INHIBITION was 19.25%.
Turning to `Cc1cc(CN2CCN(c3nn4cc(C)nc4s3)CC2)on1`, the INHIBITION is 37%.
The same measure for `O=C1CC2(CCN(Cc3ccoc3)C2)CN1c1cncnc1` (centres undefined): 43.9%.
The same measure for `Cc1nc(CN2C[C@@H]3CN(C(=O)c4ccoc4C)C[C@@H]3C2)cs1`: 1.48%; for `COc1cccnc1NC(=O)COc1c(C)cccc1C`: 36.5%.
The same measure for `FC(F)Oc1ccc(CNCc2cc(Cl)c3c(c2)OCO3)cc1`: 24.6%; for `Cc1nnc2n1CCN(CCOc1ccccc1C#N)C2`: 58.5%; for `Cc1noc(C)c1-c1nc(N(C)CCN(C)C)ncc1-c1cnccn1`: 2.71%.
On to `COc1ccc(CN2CCC3(CC2)CCN(CCN(C)C)C3=O)cc1`, for which the INHIBITION is recorded as -17.1%.
As for `CC1CCN(C(=O)c2cccc(CN3CCOCC3)c2)CC1`, the figure is 8.41%; as for `Cc1nccn1[C@@H]1CC[C@@H](NC(=O)CCOc2ccccc2)[C@H]1O`, 21.7%; as for `Cn1nnc2cc(C(=O)N3CCC(Nc4cccnn4)CC3)ccc21`, 10%.
The same measure for `O=C(COCc1ccco1)Nc1cc(C(F)(F)F)c[nH]c1=O`: 19.6%; for `Cc1nn(C)c2ncnc(N3CCCC(OCc4cccnc4)C3)c12` (centres undefined): 25.1%.
On to `CCCc1nnsc1C(=O)N1CCN(CC(C)O)CC1` (centres undefined), for which the INHIBITION was 51.7%.
The same measure for `COCCN(C)C[C@@H]1CN(C(=O)c2c(F)ccc(OC)c2F)C[C@@H]1CO`: 84.4%.
Consider `OC1(CNc2ccc(F)cc2)CCNCC1`, for which the INHIBITION is 6.29%.
As for `Cc1cc(C)c2c(C(=O)N(C)C)cc(-c3cnc(N)nc3)nc2c1`, the figure is 5.91%; as for `Cc1ccc(C)c(NC(=O)c2coc(C)n2)c1`, 62.3%.
